# Reference: PubChem BioAssay
# Several values for one entry are separate records, joined by “and”; a condition that tells them apart may be missing. Identical values can stand only once. Results filed as inconclusive are left out. Activity calls are given as the source filed them. Unless noted, the limit is not given here; nearly all actives have AC50 up to about 26 µM.
# Key:
# [1] = growth inhibition of CRL1545 osteosarcoma cells, cell-based, cisplatin and BGB IC20 combos (AID 1671464); settings: stronger effect = higher value;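 also: cells exposed to compound for 96 hours before readout; 0% = vehicle DMSO and 100% = high DMSO killing control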
# [2] = growth inhibition of DIPG glioma cells, dose response, cell-based, SU-DIPG-XVII, MIPE5.0, CellTiter-Glo, qHTS (AID 1347060); settings: SU-DIPG-XVII viability, CellTiter-Glo ATP luminescence;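 as to AC50: cells exposed to compound for 48 hours before viability readout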
# [3] = viability loss in pontine glioma line – cell-based, SU-DIPG-XXV, MIPE5.0, CellTiter-Glo, qHTS, dose response (AID 1347065); settings: CellTiter-Glo ATP luminescence;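 also: cells exposed to compound for 48 hours before ATP readout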
# [4] = growth inhibition of DIPG glioma cells, dose response, cell-based, SU-DIPG-XIII, MIPE5.0, CellTiter-Glo, qHTS (AID 1347064; cut-off not given, nearly all actives have AC50 up to about 23 µM); settings: SU-DIPG-XIII viability, CellTiter-Glo ATP luminescence
# [5] = SU-DIPG-XXV glioma cell viability, MIPE5.0 library, qHTS (AID 1347068; cut-off not given, nearly all actives have IC50 up to about 30 µM)
# [6] = JHH-DIPG-1 glioma cell viability, MIPE5.0 library, CellTiter-Glo luminescence, qHTS (AID 1347067); settings: JHH-DIPG-1 glioma viability, CellTiter-Glo ATP luminescence;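 also: cells exposed to compound for 48 hours before readout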
# [7] = sensitizers of A549 cells to miR-34 induction, primary screen, imaging, A549 dox-inducible miR-34, nuclei and caspase counts (AID 1347080;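 active = compounds whose cell count with miR-34 switched on is under 0.7 times the count with it off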); settings: A549 miR-34 inducible, Hoechst nuclei count, 48 h
structure (smiles),measurement,setting,value
NC(=O)c1nc(F)c[nH]c1=O,inhibition,"[1]; measured here: with cisplatin IC20 combination, at 0.5 µM",16%
same,inhibition,"[1]; single agent, at 0.05 µM",-15.2%
same,inhibition,"[1]; single agent, at 5 µM",-29.6%
COc1ccc2c(c1)[C@]1(C[C@H]1c1ccc3c(/C=C/c4ccc(CN5C[C@@H](C)O[C@@H](C)C5)cc4)n[nH]c3c1)C(=O)N2,AC50,[2],4.17 µM (active)
same,AC50,[3],0.0417 µM (active)
CCS(=O)(=O)c1ccc2oc(-c3ccc4ccccc4c3)nc2c1,outcome,[2],inactive
same,outcome,[4],inactive
same,outcome,[5],inactive
CC(C)Oc1ccc(-c2nc(-c3cccc4c3CC[C@@H]4NCCO)no2)cc1C#N,AC50,[2],20.9 µM (active)
same,AC50,[3],16.6 µM (active)
Cc1noc(-c2ccc(-c3ccc(C4(C(=O)O)CC4)cc3)cc2)c1NC(=O)O[C@H](C)c1ccccc1,AC50,[2],23.5 µM (active)
same,AC50,[3],23.5 µM (active)
CCOc1ccccc1N=Nc1c(C)[nH]n(-c2nc(-c3ccccc3)cs2)c1=O,outcome,[2],inactive
same,outcome,[4],inactive
same,outcome,[6],inactive
same,outcome,[5],inactive
Cc1ccc(C2=Nc3ccc(Cl)cc3OC2)cc1,outcome,[2],inactive
same,outcome,[4],inactive
same,outcome,[5],inactive
O=S(=O)(c1cccc2c(I)cccc12)N1CCCNCC1,outcome,[2],inactive
same,outcome,[4],inactive
same,outcome,[6],inactive
same,fold change,"[7]; stronger effect = lower value, cell number ratio, induced over uninduced",0.977 (inactive) and 0.963 (inactive)
same,fold change,[7]; measured here: relative caspase fold change +Dox/-Dox,0.686 and 1.04
same,cell count,"[7]; measured here: total cells with miR-34 induction, stronger effect = lower value",7130 and 3010
same,cell count,[7]; measured here: total cells without miR-34 induction,7300 and 3130
